Source: PubChem
Shown are actives, neighbours in structure and some others; about 21% of the full set was active somewhere.
Shiga inhibitor – blocks Shiga toxin action in Vero cells; Vero cells, Shiga toxin protein synthesis inhibition reporter; inhibition, % at 38.7 µM; hit rate 9.2% among 290,000; in the data active = inhibition mostly above about 28%, no sharp cut-off; inactive = mostly below about 43%; note: 0% is about no effect
Pf growth 48h – P. falciparum growth inhibition at 48 hours (one generation); P. falciparum luciferase growth in erythrocytes, 48 h; Potency, µM (doses to about 28.7 µM), for the others: top-dose activity change, negative = inhibition, actives largely listed as inhibitors; hit rate 5.9% among 310,000; AID 504832; note: potency is the fitted concentration of half-maximal effect; % is set by controls: 0 for no effect and ±100 for the full control effect
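Luminescence readout; reporter = integrated firefly luciferase in P. falciparum. RBC culture at 2% hematocrit, 0.1% parasitemia final, 37 C/5% CO2; decreased signal taken as growth inhibition.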
NS1 function inh – influenza NS1 inhibition; Potency, µM (series often up to 46.1 µM), for inactives: top-dose activity, positive = more growth; hit rate 0.4% among 270,000; calls by dose curve; note: potency is the fitted concentration of half-maximal effect; actives are rising curves; nearly all actives have a fitted effect of over 50% in size
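In this qHTS, NS1 from influenza A is expressed in budding yeast, where it slows growth. Cells are switched from glucose to 2% galactose medium (pH 6.0, -URA), treated with compound, and growth recovery is read at OD600.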
CHX counter – affects cycloheximide protein synthesis inhibition readout, counter-screen; cell reporter, cycloheximide protein synthesis inhibition counterscreen; max response, %; hit rate 12% among 300,000; in the data active = max response mostly above about 13%, no sharp cut-off; inactive = mostly below about 14%; note: read at 38.3 µM for the half of the compounds with a filed dose; 0% is about no effect
Pf growth 96h – P. falciparum growth inhibition at 96 hours | hit rate 6.9% among 320,000 | Potency, µM (titrated, usually from 28.7 µM), for inactives: top-dose activity change, negative = inhibition, actives largely listed as inhibitors | P. falciparum luciferase reporter growth, 96 h; note: potency is the fitted concentration of half-maximal effect; % is set by controls: 0 for no effect and ±100 for the full control effect
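Readout is luminescence from an integrated firefly luciferase in P. falciparum. Red cells, 2% hematocrit and 0.05% parasitemia final, were cultured with compound through two parasite generations (96 hours) at 37 C, 5% CO2.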
The depositor's hits bear a star; ? = inconclusive; . = no result given. Unless noted, calls come from the whole dose curve; as a rule, active = well fitted inhibition curve with a large enough effect; inconclusive = small, poorly fitted or top-dose-only effect, or another doubt; inactive = no such curve, though single readings can be large or run the other way.

SMILES	Shiga inhibitor	Pf growth 48h	NS1 function inh	CHX counter	Pf growth 96h
Cc1c(NC(=O)c2c(F)cccc2F)c(=O)n(-c2ccccc2)n1C	-3	8%	-6%	-5	-20%
CC1CCCc2sc3ncn(N)c(=N)c3c21 (configuration not stated)	-16	8%	-3%	-2	-28%
Cc1cccc(-c2noc(CN(C(=O)c3c(-c4ccccc4Cl)noc3C)C(C)C)n2)c1	-2	.	-45%	0	?
Brc1ccc(CNc2nc3ccccc3n2CCN2CCCCC2)cc1	-16	?	0%	-2	13µM*
O=c1c(-c2ccccc2)c(O)nc2ccccn12	-11	34%	1%	-1	?
Cc1ccc(NC(=O)Nc2ccc(F)cc2)cc1Cl	78*	?	1%	32*	?
Cc1cc(NC(=O)CSc2nccn2-c2cccc(C)c2C)no1	18	?	.	-2	8.3µM*
O=C(Nc1ccc(N2CCN(C(=O)c3cccs3)CC2)c(Cl)c1)c1ccco1	4	.	-14%	8	?
OC(COc1ccc(OCc2ccccc2)cc1)CN1CCCCC1 (configuration not stated)	74*	13%	-6%	31*	.
O=C(COC(=O)c1ccccc1Nc1cccc(C(F)(F)F)c1)NCc1ccco1	36	-6%	-3%	17*	1%
CCOC(=O)C1CCN(Cc2cc(=O)oc3c(C)c(C)ccc23)CC1	15	?	-4%	0	-29%
Cc1sc2ncnc(NCC(O)c3ccccc3)c2c1C (configuration not stated)	82*	-17%	-3%	23*	4%
Fc1ccc(/C=N/NC(=S)Nc2cccnc2)cc1	41	-10%	.	27*	-26%
COc1ccc(/C=C/CN2CCC(n3nccc3NC(=O)C3CC3)CC2)cc1	-2	10%	?	8	?
COC(=O)c1sc2ccccc2c1C(=O)OC	-7	-1%	-1%	6	.
CCc1ccc(-c2cc(C)no2)cc1S(=O)(=O)NC(C)Cc1ccco1 (configuration not stated)	-7	-24%	-3%	1	-21%
CC(CC(=O)NCCc1ccc(F)cc1)c1ccccc1 (configuration not stated)	57	28%	-7%	25*	?
COc1ccc2[nH]c3c(c2c1)CC(C)NC3=O (configuration not stated)	-13	31%	-8%	1	?
Cc1cccc2nc(CSc3ccccc3C(=O)O)cn12	-5	55%	15%	9	56%
Cn1cc(Cl)c(-c2nc3ccccc3[nH]2)n1	71*	.	-14%	26*	24%
O=C(O)C1CSC2(c3ccc4c(c3)OCCO4)CCC(=O)N12 (configuration not stated)	-11	-5%	1%	-2	34%
Cc1c(-c2nnc(-c3ccc(C(F)(F)F)cc3)o2)cnn1-c1ccccc1	-15	.	-8%	-3	39%
COc1ccc(NS(=O)(=O)c2ccc3c(c2)CCC(=O)N3)cc1O	.	24%	.	.	50%
CCOc1ccc(/C=C2\SC(N3CCCCC3)=NC2=O)cc1	26	?	-13%	11	19%
COc1ccc(NC(=O)C2CCCC2)cc1S(=O)(=O)N1CCOCC1	.	-8%	.	.	-16%
SMILES	Shiga inhibitor	Pf growth 48h	NS1 function inh	CHX counter	Pf growth 96h
CN(C)CCCC1(c2ccc(F)cc2)OCc2cc(C#N)ccc21 (configuration not stated)	-16	-10%	-9%	-2	-23%
O=C(COC(=O)CC1CCCC1)Nc1cc2c(cc1Cl)C(=O)c1ccccc1C2=O	41	.	-69%	32*	177%
O=S(=O)(NCc1cccs1)c1ccc(Cl)s1	-8	2%	-16%	0	7.4µM*
CCn1c(=NC(=O)CCS(=O)(=O)c2ccccc2)sc2cccc(OC)c21	-10	-20%	1%	8	?
COc1ccc(NS(=O)(=O)c2cc(NC(=O)c3ccc(=O)[nH]c3)ccc2N2CCCC2)cc1	21	?	3%	-1	?
O=C(OCC1OC(OC(=O)c2cc(O)c(O)c(OC(=O)c3cc(O)c(O)c(O)c3)c2)[C@@H](OC(=O)c2cc(O)c(O)c(OC(=O)c3cc(O)c(O)c(O)c3)c2)C(OC(=O)c2cc(O)c(O)c(OC(=O)c3cc(O)c(O)c(O)c3)c2)C1OC(=O)c1cc(O)c(O)c(OC(=O)c2cc(O)c(O)c(O)c2)c1)c1cc(O)c(O)c(OC(=O)c2cc(O)c(O)c(O)c2)c1 (some centres not stated)	.	3.4µM*	.	.	3µM*
CCOCCCNC(=S)N1CCN(c2nc(-c3ccc(F)cc3)cs2)CC1	.	9.3µM*	-14%	1	?
Cc1ccc(C)c(S(=O)(=O)NCc2ccc(C(=O)N3CCC(Cc4ccccc4)CC3)cc2)c1	-13	-28%	6%	0	?
COc1cccc(CNC(=O)N2CCN(c3ccccc3)CC2)c1	-4	14%	-3%	1	24%
Cc1ccc(-c2nc(NCC3CCCO3)sc2C)cc1 (configuration not stated)	69*	?	.	32*	?
N#C/C(=N\Nc1cccc(F)c1)C(=O)C1CC1	14	?	-7%	2	?
O=C(Nc1ccccc1N1CCCC1)c1ccc2c(c1)OCO2	10	0%	-40%	1	29%
CCOC(=O)c1cc(C(=O)OCC)c(=O)[nH]c1N1CCCC1	-2	29%	-1%	5	-11%
O=C(Cc1cn2ccsc2n1)OCc1ccccc1	62*	20%	-69%	27*	.
C=C(C)c1cccc(C(C)(C)NC(=O)Nc2ccc(C)cn2)c1	63*	30%	5%	21*	?
CCc1cccc2[nH]c3cc([N+](=O)[O-])ccc3c12	-7	?	-5%	-2	?
O=C(Nc1ccc(S(=O)(=O)N2CCCC2)cc1)C1CCCN1C(=O)c1cccs1 (configuration not stated)	-7	-17%	.	8	-6%
CCCCOc1ccc(N(CC(=O)NC2CCCCC2)C(=O)CCC(=O)Nc2ccccn2)cc1	-1	12µM*	17%	-4	?
CCOC(=O)N1CCN(c2cc(NCCC(=O)O)c3c4c(onc24)-c2ccccc2C3=O)CC1	8	8.3µM*	-8%	5	-5%
CN(C)C(=O)N1CCN(c2nc(-c3ccccc3)cs2)CC1	52*	2%	-18%	35*	17%
